Measurements published in PubChem BioAssay AID449762 (Southern Research Specialized Biocontainment Screening …, 2010).
Among all 330,000 compounds or so, about 1,900 (0.58%) were called active. Roughly 4% stayed inconclusive and do not appear here. Not all results are given here. Results with a measured potency or affinity are listed apart. Unmarked numbers belong to inactive results. Cut-off read from the data, not from the text of the source: inconclusive = inhibition above about 70% without an active follow-up result; inactive = below that.

Experiment: M. tuberculosis growth inhibition, HTS (AID 449762);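 note: bacterial growth assessed after seven days of incubation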
Settings: M. tuberculosis H37Rv growth inhibition, 7H9 media; at 25 µM; active compounds read high

Row | Structure (SMILES) | inhibition [%]
1 | Cc1c2ccccc2nc2ccccc12 | 21.6
2 | CC1CCc2nc3ccccc3c(C(=O)OCC(=O)NC3CCS(=O)(=O)C3)c2C1 (stereo not drawn) | 9.92
3 | CCOC(=O)c1cc(-c2ccc(N3CCOCC3)cc2)nn1-c1ccc(F)cc1F | 30.5
4 | CCOC(=O)c1cc(-c2ccc(N3CCOCC3)cc2)nn1-c1ccccc1C(=O)O | -2.68
5 | COc1ccccc1N1CCN(c2nnc(-c3ccc(F)cc3)c3ccccc23)CC1 | -0.63
6 | COc1cc(C(=O)N/C(=C\c2cn(S(=O)(=O)N(C)C)c3ccccc23)C(=O)N2CCCC2)cc(OC)c1OC | 7.41
7 | COc1cc(/C=N/n2cc(-c3ccccc3)[nH]c2=S)cc(OC)c1O | -4.41
8 | Cc1ccc(-n2cnc3scc(-c4cccs4)c3c2=O)cc1 | 9.75
9 | O=c1cc(-c2ccccc2)oc2ccccc12 | -7.12
10 | O=c1cc(/C=C/c2ccccc2)oc2c1ccc1ccccc12 | -0.73
11 | CN1CCCN(C(=O)c2cc(-c3ccc(Cl)c(Cl)c3Cl)nc3ccccc23)CC1 | 5.52
12 | CCOCCCNC(=O)C(NC(=O)Cc1cccs1)c1ccc(OC)cc1 (stereo not drawn) | 3.59
13 | CCOC(=O)c1sc(C)c2c(=O)n(CCc3ccccc3)nnc12 | -10.6
14 | CCOC(=O)c1sc(C)c2c(=O)n(CC)nnc12 | -7.87
15 | COC(=O)C1=C(C)N(CCCC(=O)O)C(=O)NC1c1ccc(Br)cc1 (stereo not drawn) | 2.77
16 | COCCn1cc(C(=S)N2CCCCC2)c2ccccc21 | 5.15
17 | CCOc1ccc(NS(=O)(=O)c2ccc(C(=O)NCCN3CCOCC3)cc2)cc1 | -3.65
18 | NC(=S)N/N=C/c1ccc(-c2cc(Cl)cc(Cl)c2)o1 | -4.69
19 | CCNC(=S)N/N=C/c1ccc(-c2ccccc2)o1 | -5.23
20 | CC(=O)N1CCN(C(=O)C(Cc2ccccc2)NC(=O)c2ccccc2)CC1 (stereo not drawn) | -1.96
21 | COc1cc(CSC)nc(-c2ccccc2)n1 | -6.71
22 | CC(=O)N1N=C(c2ccc(Cl)cc2)CC1c1ccc([N+](=O)[O-])cc1 (stereo not drawn) | -2.62
23 | CC1(O)CC(c2ccc(Cl)cc2)=NN1C(=O)c1ccc(Cl)cc1 (stereo not drawn) | 47.7
24 | CC(=O)Nc1ccc(NC(=O)CCn2c(=S)oc3ccccc32)cc1 | 0.4

Row | Structure (SMILES) | inhibition [%]
25 | Cc1cccc(C)c1NC(=S)N(Cc1ccccc1)Cc1cccnc1 | -3.48
26 | O=C(O)[C@@H]1[C@@H]2C[C@@H]2CN1c1ncccc1[N+](=O)[O-] | -3.12
27 | CN1C(=O)N(C)c2ccc(Br)c3cccc1c23 | -5.58
28 | CN1C(=O)N(C)c2cccc3cccc1c23 | 7.44
29 | O=C(c1cc2c(=O)n3ccccc3nc2s1)N1CCN(c2cccc(Cl)c2)CC1 | 5.56
30 | CC(=O)c1nn(-c2ccccc2)cc1C(=O)c1ccc(C)cc1 | 2.07
31 | COc1ccc2oc(-c3ccc(C)c(NC(=O)CSc4ccc(Cl)cc4)c3)nc2c1 | -3.67
32 | Cc1ccc(/C=C2\SC(=S)N(CCC(=O)NNC(=O)c3ccc(O)cc3)C2=O)cc1 | 3.42
33 | Cc1cccc(C2=N/C(=C\c3cccnc3)C(=O)O2)c1 | -3.98
34 | Cc1ccccc1C1=N/C(=C/c2cccs2)C(=O)O1 | 61
35 | CCOC(=O)N=Nc1c(O)n(CC(=O)OC)c2ccccc12 | -0.16
36 | CCCSc1nc2c(cnn2-c2ccc(Cl)cc2)c(=O)[nH]1 | 6.95
37 | O=C(NNC(=O)c1cc(S(=O)(=O)N2CCOCC2)c(Cl)cc1Cl)c1ccccc1F | 0.47
38 | Cc1nn(Cc2ccccc2)c(C)c1C(=O)OCC(=O)Nc1cc(S(C)(=O)=O)ccc1Cl | 6.17
39 | O=C(Nc1ccccc1Cl)N1CCN(c2ccc3nnc(-c4ccc(F)cc4)n3n2)CC1 | 22.4
40 | O=C(Nc1ccc(F)cc1)N1CCN(c2ccc3nnc(-c4ccc(F)cc4)n3n2)CC1 | -4.53
41 | CC1=C(C(=O)NC(C)c2ccccc2)C2(CCC(C)CC2)OC1=O (stereo not drawn) | -6.81
42 | Cc1cc(/C=C(\C#N)C(=O)NCc2ccccc2)cc(C)c1O | -9.9
43 | CCOc1cc(CNCc2ccc3c(c2)OCO3)ccc1OC | -2.37
44 | COc1ccc(CCNC(=O)CSc2ncc(C(=O)Nc3ccccc3)c(=O)n2C)cc1 | -4.13
45 | COc1cccc(NC(=S)N(CCCN2CCCC2)Cc2cccn2Cc2ccc(Cl)cc2)c1 | 6.09
46 | Cc1cccc(NC(=S)N(CCCN2CCCC2)Cc2cccn2Cc2ccc(Cl)cc2)c1 | 42.3
47 | CN(C)N1C(=O)/C(=C/c2ccco2)SC1=Nc1ccccc1 | -2.31
48 | OC1(c2ccccc2)CCN(Cc2ccccc2)CC1 | -0.23

Row | Structure (SMILES) | inhibition [%]
49 | ClC1(CNc2ccccc2)CCN(Cc2ccccc2)CC1 | -3.08
50 | CCOC(=O)N1CCC2(CC1)C(C#N)=C(N)OC1=C2C(=O)CC(C)C1 (stereo not drawn) | -8.64
51 | COc1ccc(NC(=O)CSc2nc3ccccc3c(=O)[nH]2)cc1S(N)(=O)=O | -3.14
52 | CC(=O)Nc1ccc(-c2csc(N/N=C\c3ccncc3)n2)cc1 | 6.44
53 | C(=N\Nc1nc(-c2ccccc2)cs1)/c1cccs1 | 28.8
54 | CC(CNC(=O)CN1C(=O)NC2(CCCCC2)C1=O)c1ccccc1 (stereo not drawn) | -3.97
55 | COC(=O)c1nnn(CC(=O)NC(=O)Nc2ccccc2)c1C(=O)OC | -6.63
56 | COc1ccc(C(=O)Nc2ccc3c(c2)C(=O)c2ccccc2C3=O)cc1OC | 4.14
57 | O=C1c2ccccc2C(=O)c2c1oc(C(F)(F)F)c2C(=O)c1ccccc1 | 9.23
58 | CC(C)(C)c1ccc(C(=O)NCC(=O)OCC(=O)N2CCN(S(=O)(=O)c3ccc(Cl)cc3)CC2)cc1 | 8.58
59 | Cc1ccc(S(=O)(=O)NCc2ccc(C(=O)NCCCN3CCN(C)CC3)cc2)cc1 | -4.79
60 | CC(=O)Nc1ccc(S(=O)(=O)NCc2ccc(C(=O)NCCCN3CCC(C)CC3)cc2)cc1 | 2.04
61 | N/C(=N\OC(=O)c1cnn(-c2ccccc2)c1C(F)(F)F)c1cc(C(F)(F)F)cc(C(F)(F)F)c1 | 9.61
62 | COc1cc(C2/C(=C(\O)c3ccc4c(c3)OCCO4)C(=O)C(=O)N2Cc2ccco2)ccc1O (stereo not drawn) | -4.18
63 | CSCc1ccc(C(=O)OCc2nc3ccccc3s2)o1 | 65.8
64 | O=C(OCc1nc2ccccc2s1)c1ccco1 | 53.7
65 | CC(=O)C1=C(O)C(=O)N(c2ccc(Br)cc2)C1c1cccc([N+](=O)[O-])c1 (stereo not drawn) | -1.11
66 | O=C(CS(=O)CC(=O)Nc1cnc2ccccc2c1)Nc1ccc(Cl)cc1 (stereo not drawn) | 47
67 | CCOc1ccc(NC(=S)NC23CC4CC(CC(C4)C2)C3)cc1 | -20.5
68 | CSc1nsc(SC)c1C(=O)OCC(F)(F)F | -1.41
69 | CCN1CCN(CC2COc3ccccc3O2)CC1 (stereo not drawn) | -2.32
70 | CCN(CC)C(=O)CN1CCC(c2nc3cc(C)c(C)cc3[nH]2)CC1 | -1.85
71 | CCC(C)N1C(=O)CCC1C(=O)NCCc1ccc(Cl)cc1 (stereo not drawn) | 5.11
72 | CCCCOc1ccc(CC2CCC(=O)NC2=O)cc1 (stereo not drawn) | 12.4

Row | Structure (SMILES) | inhibition [%]
73 | CCOc1ccc(C(C)(C)C)cc1S(=O)(=O)n1nc(C)cc1C | -3.62
74 | O=C(/C=C/c1ccccc1)Oc1ccc(C(=S)N2CCOCC2)cc1 | 13.4
75 | COc1cc(C(=S)N2CCOCC2)ccc1OC(=O)/C=C/c1ccco1 | 5.25
76 | CN(C(=O)c1cccc(NC(=O)c2ccccc2)c1)C1CCCCC1 | -5.84
77 | CN(C)S(=O)(=O)c1ccc(Nc2ccc(-c3ccc4c(c3)OCCO4)nn2)cc1 | 2.53
78 | CCOc1ccc(-c2nn3c(-c4ccc(F)cc4)nnc3s2)cc1 | 0.65
79 | COc1ccc(-c2nn3c(-c4ccccc4)nnc3s2)cc1 | 36.9
80 | COc1ccccc1OCC(=O)N/N=C1/C=C(C)CC1 | 8.93
81 | COc1ccc(CNC(=O)C2CCC(CNc3c(N4CCOCC4)c(=O)c3=O)CC2)cc1 (stereo not drawn) | -8.95
82 | COc1cc(NC(=O)c2ccc(CNc3c(N4CCOCC4)c(=O)c3=O)cc2)cc(OC)c1 | -10.6
83 | O=C(c1ccc(CNc2c(N3CCCC3)c(=O)c2=O)cc1)N1CCN(C2CCCCC2)CC1 | 38.8
84 | Cc1ccc(CNC(=O)c2ccc(CNc3c(N4CCCC4)c(=O)c3=O)cc2)cc1 | -5.18
85 | CC(C)C[C@H]1CNC(=O)C(=O)N1C[C@H](C)NC(=O)Cc1ccccc1 | -3.35
86 | N#Cc1cccc(C(=O)N(CCc2ccccc2)Cc2cccs2)c1 | 2.88
87 | Cc1cc(NC(=O)CN(C)CC(=O)Nc2ccc(F)c(F)c2F)no1 | -14.5
88 | O=c1nc2n(c3ccc(Br)cc13)CCS2 | 14
89 | N#Cc1c(-c2ccc(Br)cc2)nc2n(c1=O)CCCS2 | -5.36
90 | CC(C)n1nnnc1-c1ccc(Cl)cc1 | -5.7
91 | N#Cc1ccc(C23OCCN2CCn2c3c3ccccc3[n+]2[O-])cc1 (stereo not drawn) | 21.6
92 | Cc1ccc(C23OCCN2CCn2nc4ccccc4c23)cc1 (stereo not drawn) | -9.54
93 | O=C(Nc1sc2c(c1C(=O)NC1CC1)CCCCCC2)c1ccco1 | -5.06
